Assay outcomes deposited in PubChem by several laboratories.
CYP2C19 act: cytochrome P450 2C19 (human) activation; P33261; recombinant CYP2C19, luciferin-H EGE luminescence; active compounds read high; 0 = fully inhibited enzyme, 1 = untreated enzyme; activation factor at 5 µM; 96,000 tested, under 10 active;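 active = activation factor of at least 2 at 5 µM in the primary screen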;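 also: 0 = wells with 2.5 mM tranylcypromine and 1 = vehicle-only wells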
Cav3 T inh: blocks human Cav3.2 T-type calcium channel; AID 449739; actives 4% (n = 100,000); O95180; B-score at 10 µM; Cav3.2-expressing cells, Fluo-4 calcium fluorescence FDSS; active compounds read low;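 active = single-dose well whose peak fluorescence ratio is a statistical outlier from its plate by either plate-standardised score or position-corrected B-score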
CYP2C9 inh: blocks human cytochrome P450 2C9; P11712; CYP2C9 Supersomes, luciferin-H conversion, luminescence; inhibition, % at 5 µM; actives 20% (n = 96,000); AID 777;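 active = blocking of liver enzyme CYP2C9 beyond about 50% at 5 µM, limit read from the data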
CYP2C9 act: activators of human CYP2C9; activation factor at 5 µM; recombinant CYP2C9, luciferin-H conversion, luminescence; active compounds read high; factor 1 = untreated enzyme, 0 = blocked; actives 1.4% (n = 96,000);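 active = activation factor of 2 or more for CYP2C9 at a 5 µM dose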;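 also: 0 = sulfaphenazole-blocked wells and 1 = vehicle-only wells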
CYP2C19 inhib: inhibitors of human CYP2C19 | P33261 | CYP2C19 Supersomes, luciferin-H EGE luminescence, 30 min | inhibition, % at 5 µM | actives 21% (n = 96,000) | AID 778;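 active = CYP2C19 inhibition above a set limit at 5 µM in the primary screen, cut at about 50% in these data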;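 also: plate controls were negative control wells for no effect and 2.5 mM tranylcypromine positive control for full effect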
Starred values were filed as active, the others as inactive; · = not tested or not shown. This is a sample that favours compounds with a hit; in the whole collection about 27% have one here.

SMILES	CYP2C19 act	Cav3 T inh	CYP2C9 inh	CYP2C9 act	CYP2C19 inhib
CC1CN(S(=O)(=O)c2cccc(C(=O)OCC(=O)c3cccs3)c2)CC(C)O1 (stereo not given)	0.7	-0.41	25	0.8	28
Cc1cc(C)cc(NC(=O)c2snc3c(=O)[nH]cnc23)c1	0.9	1.3	2	1	11
CCCCOc1ccccc1C1C(C(=O)OC)=C(C)N(C)C(C)=C1C(=O)OC	·	-3.5	·	·	·
CC(C)(C)SCCNC(=O)CN(c1ccc(F)c(Cl)c1)S(C)(=O)=O	1.1	-1.8	9	0.9	-5
CCCN1C(=O)/C(=C2\SC(N3CCCCC3)=NC2=O)c2ccccc21	0.6	0.82	19	0.8	41
CCSc1nnc2n1C(C)(C)Cc1ccccc1-2	1.1	-0.46	-1	1	-7
CCOC(=O)c1cnc(-n2nc(C)cc2C)nc1N(CC)CC	0.5	-3	79*	0.2	46
CC(C)NC(=O)[C@@H]1C[C@@]1(C)[C@@H](NC(=O)OCc1ccccc1)c1ccccc1	·	0.19	·	·	·
O=C(NCCN1CCOCC1)c1ccc2c(c1)N(Cc1ccccc1)C(=O)CS2	1	0.97	-2	1	-3
O=C(c1ccco1)N1CCN(C(=O)C2CCCO2)CC1 (stereo not given)	·	0.72	·	·	·
CCN(CC)CCCn1c(C)cc2c(c1=O)C(c1ccc(OC)c(OC)c1OC)C(C#N)=C(N)O2 (stereo not given)	·	0.35	·	·	·
CCCc1nnc(NC(=O)CCC(=O)N2CCCCC2CC)s1 (stereo not given)	0.9	0.65	-10	1.1	10
COc1ccc(-c2nsc3c(SCC(=O)Nc4cc(C)ccc4C)ncnc23)cc1	1.1	-0.98	9	0.9	-10
O=C(NNS(=O)(=O)c1ccccc1)c1cnn(-c2ccccc2)c1-n1cccc1	0.8	1.4	47	0.5	24
O=C(Cc1ccccc1)n1nc(-c2ccco2)nc1SCc1ccccc1	0.3	0.89	30	0.7	68*
CCOC(=O)c1cccc(NC(=O)CN2CCN(c3ccc(OC)cc3)CC2)c1	0.5	1.7	73*	0.3	54*
Cc1cc(=O)[nH]c2n[nH]c(-c3ccccc3)c12	0.2	0.36	-15	1.1	78*
COc1ccc(NC(=O)Cn2nnc(-c3ccccc3F)n2)cc1Cl	1.1	-0.2	-6	1.1	-9
N#C/C(=C(/O)C(Cl)c1ccccc1)c1nc2ccccc2s1 (stereo not given)	0.4	-5.3*	77*	0.2	58*
CC1=NC(C(F)(F)F)(C(F)(F)F)C(C#N)=C(C)N1	0.3	0.15	0	1	69*
CCC(C(=O)Nc1ccccc1OC)n1c(C(=O)OC)cc2ccsc21 (stereo not given)	0	-2.8	96*	0	98*
Cc1ccc(CNC(=O)c2cc(-c3ccccc3)nn2CC2CC(c3cccc([N+](=O)[O-])c3)=NO2)cc1 (stereo not given)	·	-0.84	·	·	·
Fc1ccccc1COc1cccc(/C=N/n2cnnc2)c1	0	-0.062	68*	0.3	99*
COc1ccc(CNC(=O)CSc2nnnn2-c2ccccc2)cc1	0.1	-0.15	73*	0.3	89*
Cn1c(SCC(=O)NCc2ccc3c(c2)OCO3)nc2scc(-c3cccs3)c2c1=O	0.8	-0.9	80*	0.2	23
SMILES	CYP2C19 act	Cav3 T inh	CYP2C9 inh	CYP2C9 act	CYP2C19 inhib
CCOC(=O)C1=C(C)NC(=O)NC1c1ccc(Br)s1 (stereo not given)	0.2	-0.21	37	0.6	78*
O=C(CCCn1nnc(-c2cccnc2)n1)c1ccc(F)cc1	0.2	0.32	53*	0.5	76*
Cc1ccc(-c2csc3ncn(/N=C/N(C)C)c(=O)c23)o1	0.3	0.037	23	0.8	74*
COCc1cc(C)nc(N2CCN(Cc3ccccc3)CC2)c1C#N	0.1	1.1	14	0.9	95*
COc1cc(NC(=O)C2CCCCC2)c(OC)cc1NC(=O)c1ccco1	0.4	0.22	47	0.5	62*
Cc1cccc(-n2nnc(C(=O)Nc3ccc(F)cc3)c2N)c1	1.1	0.054	-166	2.7*	-6
CC(=O)N1C(=O)C2(C(C#N)=C(N)Oc3cc(C)oc(=O)c32)c2ccccc21 (stereo not given)	0.5	-0.29	88*	0.1	50
Cc1ccccc1NC(=O)C1CCN(c2cc(-c3ccccc3)nc3ncnn23)CC1	·	2.7	·	·	·
COc1cc(S(=O)(=O)N2CCN(Cc3ccc4c(c3)OCO4)CC2)c(C)cc1C	0.7	-1.7	-2	1	32
Cn1c(SCC(=O)c2ccccc2)nnc1-c1ccc(O)cc1	0.1	1.9	-78	1.8	93*
Cn1c(=O)n(C)c2cc(S(=O)(=O)NCCOCCO)ccc21	1.1	3.1	-1	1	-7
